# Source: PubChem
# Hits are enriched below; roughly 18% of the tested compounds scored in any of these assays.
# TDP1 cell noCPT: qHTS for Inhibitors of human tyrosyl-DNA phosphodiesterase 1 (TDP1): qHTS in cells in absence of CPT. DT40 Tdp1-/- hTDP1 cells, no CPT, ATP luminescence, 48 h. Potency, µM (top dose mostly 46.2 µM), inactives show top-dose activity change, negative = growth inhibition, most hits filed as inhibitors. 420,000 tested, 15% active. AID 686978, 2013; further: potency means the concentration at half of the fitted maximal effect; nearly all actives have a fitted effect of over 55% in size
#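 Growth of hTDP1-complemented DT40 Tdp1-knockout cells is measured by ATP luminescence after at least 48 hr compound exposure at 37 °C, with DMSO substituting for the 20 nM CPT used in the parallel screen.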
# CtBP-E1A inh: blocks the CtBP interaction with E1A. AlphaScreen GST-E1A/His-CtBP binding, 1536-well; stronger effect = lower value. activity change, % (no concentration beside the values). 340,000 tested, 0.49% active. AID 651724; in the data active means activity change below about -65%; inconclusive means mostly about -30% to -63%
#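 AlphaScreen with 125 nM GST-E1A and 125 nM His-CtBP (5X stocks) in Tris pH 8.0, 300 mM NaCl, BSA, Tween 20, TCEP. Compounds preincubated 2 h at 37 deg C, then glutathione donor/nickel acceptor beads added for 1 h at 37 deg C in dark.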
# IL-1B inflam inh: blocks inflammasome-driven IL-1 beta release; THP-1 LPS/ATP IL-1B secretion, AlphaLISA, 16 h; stronger effect = lower value; activity change, % at 57.5 µM; 360,000 tested, 4.7% active; AID 743279; in the data active means activity change below about -50%; inconclusive means mostly about -30% to -49%
#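 THP-1 cells pretreated 1 hr with compounds (up to 57.5 uM final), then stimulated with LPS (250 ng/mL final) plus ATP (1.25 mM final); secreted IL-1B measured by AlphaLISA after 16 hr, decreased signal indicating inhibition.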
# Six1-Eya2 inh: Six1/Eya2 interaction inhibition. Q15475+O00167. activity change, % (concentration not given with the values). 360,000 tested, 0.56% active. AID 651725. AlphaScreen GST-Six1/His-Eya2 binding, biochemical; stronger effect = lower value; in the data active means activity change below about -65%; inconclusive means mostly about -30% to -63%
# Target sequence (O00167 whole entry, looked up): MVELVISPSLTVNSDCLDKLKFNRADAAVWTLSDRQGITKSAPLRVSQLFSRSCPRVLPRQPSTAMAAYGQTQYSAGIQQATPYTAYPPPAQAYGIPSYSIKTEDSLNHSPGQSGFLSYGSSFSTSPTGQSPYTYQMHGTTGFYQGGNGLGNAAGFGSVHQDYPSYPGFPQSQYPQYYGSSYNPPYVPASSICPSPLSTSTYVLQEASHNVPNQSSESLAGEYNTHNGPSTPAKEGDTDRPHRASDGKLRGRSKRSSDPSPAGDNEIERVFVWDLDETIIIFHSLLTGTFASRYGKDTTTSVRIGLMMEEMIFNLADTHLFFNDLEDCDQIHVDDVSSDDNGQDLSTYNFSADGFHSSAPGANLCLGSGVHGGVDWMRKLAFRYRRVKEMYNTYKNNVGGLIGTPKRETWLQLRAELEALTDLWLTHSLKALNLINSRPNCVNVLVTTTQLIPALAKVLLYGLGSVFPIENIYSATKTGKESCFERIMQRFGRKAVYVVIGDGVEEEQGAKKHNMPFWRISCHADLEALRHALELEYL
# Target sequence (Q15475 whole entry, looked up): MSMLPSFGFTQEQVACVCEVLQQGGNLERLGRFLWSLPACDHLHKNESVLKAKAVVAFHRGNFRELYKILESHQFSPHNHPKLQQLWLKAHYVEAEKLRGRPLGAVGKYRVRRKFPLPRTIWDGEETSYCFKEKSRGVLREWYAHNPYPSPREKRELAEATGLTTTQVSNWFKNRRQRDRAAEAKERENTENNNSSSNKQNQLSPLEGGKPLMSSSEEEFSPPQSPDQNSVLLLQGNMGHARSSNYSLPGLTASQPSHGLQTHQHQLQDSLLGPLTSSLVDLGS
#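 Homogeneous AlphaScreen proximity assay pairing GST-Six1 with His-tagged Eya2 (added as 5X mix: 250 nM and 500 nM) in 50 mM Tris pH 8.0, 300 mM NaCl, 1 mM TCEP. Glutathione donor and nickel acceptor beads; 1 h, 37 °C, dark.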
# TDP1 cell CPT: DT40-hTDP1 cell growth loss with CPT | chicken DT40 Tdp1-/-;hTDP1 cells + 20 nM CPT, ATP luminescence, 48 h | Potency, µM (highest dose often 46.2 µM), for inactives: top-dose activity change, negative = growth inhibition, usual class: inhibitors | 420,000 tested, 12% active | AID 686979; further: potency means the concentration at half of the fitted maximal effect; nearly all actives have a fitted effect of over 55% in size
#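 Cell growth measured by CellTiter-Glo luminescence after a minimum 48 h, 37 C compound exposure with 20 nM CPT in Tdp1-knockout DT40 cells stably expressing hTDP1, seeded 400/well; qHTS titration format.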
# TDP1 inh: TDP1 (human) enzyme inhibition | AID 485290 | recombinant TDP1, AlphaScreen DNA substrate cleavage | Potency, µM (titrated, usually from 130 µM), for the others: at the highest dose activity change, negative = inhibition, hits mostly inhibitors | 350,000 tested, 0.28% active; further: potency means the concentration at half of the fitted maximal effect; nearly all actives have a fitted effect of over 40% in size
#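 Recombinant human Tdp1 (E. coli-expressed, 1 nM final) preincubated with compounds 15 min at room temperature, then 5'-biotin/3'-phosphotyrosine-FITC DNA substrate (15 nM final) added for 5 min. AlphaScreen beads (10 ug/ml final) added 10 min; cleavage lowers signal.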
# The depositor's hits bear a star; i = inactive; u = inconclusive; x = not tested or not shown; ! = repeats disagree. Unless noted, the call rests on the fitted dose curve; in most records, active means well fitted curve in the direction sought with a large enough effect; inconclusive means small, poorly fitted or top-dose-only effect, or another doubt; inactive means no such curve, though single readings can be large; an effect the other way counts as inactive or inconclusive. On the % scale 0 is the no-effect control and ±100 the full control effect.
SMILES,TDP1 cell noCPT,CtBP-E1A inh,IL-1B inflam inh,Six1-Eya2 inh,TDP1 cell CPT,TDP1 inh
OC1CCC(NC(=S)Nc2ccc(SC(F)F)cc2)CC1 (stereo not given),u,-1.7,-15.3,-1.7,u,2.5%
CCc1nc2ccc(C(=O)N3CCN(S(=O)(=O)CC)CC3)cn2c1N(CC)Cc1cccc(Br)c1,u,1.7,-22.2,-2.3,23.1µM*,x
Cc1cccc(-c2cc3nc(C)cc(C)n3n2)c1,u,-4.6,55.7,-0.2,0.6%,6.0%
COc1ccc(S(=O)(=O)Oc2ccc3ccccc3c2)cc1,29.1µM*,-2.3,-12.8,16.6,16.4µM*,x
CCn1c(SCC(=O)N2CCN(c3ccccc3)CC2)nc2c([nH]c3ccccc32)c1=O,8.2µM*,5.4,i,-2.5,14.6µM*,0.0%
CN(Cc1ccccc1)S(=O)(=O)c1ccc(F)c(C(=O)Nc2ccccc2C(F)(F)F)c1,u,x,x,x,u,-7.8%
CCOC(=O)C1=C(C)N=c2s/c(=C/c3ccc(OCC(=O)O)cc3)c(=O)n2C1c1cc(OC)c(OC)c(OC)c1 (stereo not given),-1.8%,u,-8.8,u,0.2%,x
CC1Cc2ccccc2N1C1=NS(=O)(=O)c2ccccc21 (stereo not given),-18.8%,0.0,-26.8,0.1,-10.0%,-3.0%
O=C(NCCS(=O)(=O)c1ccc(Br)cc1)c1ccc(Cl)cc1,-2.5%,-12.2,-6.7,-5.4,-14.8%,1.9%
CCc1nc2ccc(C(=O)NCCc3ccc(OC)c(OC)c3)cc2nc1CC,23.1µM*,-13.6,-25.8,-4.6,16.4µM*,6.5%
O=C1NC(=S)N(C(=O)c2ccc(F)cc2)/C1=C/c1ccccc1,13µM*,19.7,-15.8,-3.5,23.1µM*,1.4%
Cc1cc(N/N=C/c2ccc(O)cc2)c2cccc(C)c2n1,u,x,u,u,u,4.1%
CN1/C(=C\C=N\NC(=O)c2ccccc2Br)C(C)(C)c2ccccc21,u,-5.9,9.6,-6.1,-26.4%,-0.6%
COC(=O)C[C@@H]1C=C[C@@H](NS(=O)(=O)c2ccc(OC)cc2)[C@@H](CO)O1,9.5%,2.0,23.3,1.7,7.8%,x
CCCC(=O)Nc1ccc(-c2cn3cccnc3n2)cc1,u,-1.7,-8.7,3.6,-4.1%,x
S=c1nccc(-c2ccc3c(c2)CCO3)[nH]1,u,-0.8,24.0,9.2,10.3µM*,x
CC1C(=O)N(Cc2cn(Cc3ccco3)nn2)CCS(=O)(=O)N1Cc1ccc(-c2cccnc2)cc1 (stereo not given),u,0.0,u,-19.2,u,x
COC(=O)c1sccc1-n1cc2c(c1-c1ccccc1)c(=O)n(C)c(=O)n2C,20.6µM*,-11.0,1.6,-17.2,u,x
CC(=O)c1ccc(-c2nnc(CCC(=O)N3CCCC(C(=O)CC(C)C)C3)o2)s1 (stereo not given),u,3.0,2.6,2.8,13µM*,2.0%
Cc1cnc(C)c(N2CCC(C(=O)NCc3ccco3)CC2)n1,-20.8%,6.6,19.8,18.3,-24.2%,6.0%
Cc1nnc(N2CCC(C(=O)NCCC(C)C)CC2)c2nn(-c3ccc(Cl)cc3)c(C)c12,20.6µM*,x,x,x,u,5.6%
CCN(CC)CCN(C(=O)/C=C/c1cccs1)c1nc2ccc(C)cc2s1,6.51µM*,x,4.8,14.0,u,4.3%
COc1ccc(C(C[N+](=O)[O-])C2(c3ccc(OC)c(OC)c3)C(=O)c3ccccc3C2=O)cc1 (stereo not given),4.11µM*,1.2,-102.4*,2.2,u,11.0%
O=Cc1c(-[n+]2ccccc2)nc([O-])n1-c1ccccc1,18.4µM*,-2.7,15.7,2.5,u,-0.9%
COc1ccc(C)cc1NC(=O)CC(O)(C(F)(F)F)C(F)(F)F,3.2%,-1.3,5.3,0.1,-15.8%,4.6%
SMILES,TDP1 cell noCPT,CtBP-E1A inh,IL-1B inflam inh,Six1-Eya2 inh,TDP1 cell CPT,TDP1 inh
CCCOc1ccc(C2c3c(-c4ccccc4O)n[nH]c3C(=O)N2Cc2ccncc2)cc1OCC (stereo not given),-24.2%,x,x,x,23.1µM*,4.7%
COc1ccc(/C=C/c2nc(N)nc(-c3ccccc3O)n2)cc1OC,u,-13.2,u,-16.1,u,3.0%
O=C(NCCCn1ccnc1)c1ccc(OCC(F)(F)F)cc1,5.7%,3.4,0.0,-3.6,6.1%,x
COc1cc(OC)c(OC)cc1/C=C1\CC(C)C/C(=C\c2cc(OC)c(OC)cc2OC)C1=O (stereo not given),18.4µM*,-26.9,-83.6*,u,18.4µM*,x
CN1/C(=C/C(=S)NC(=O)C2(C)CC2(Cl)Cl)C(C)(C)c2ccccc21 (stereo not given),23.1µM*,-71.7*,-12.7,-66.3*,u,10.3%
C/C(CC(=O)NC(C)C)=N\NC(=O)COc1cc(C)c(Br)cc1Br,u,-0.8,-5.7,10.8,4.2%,3.4%
Cc1ccc(S(=O)(=O)Nc2cccnc2)cc1,29.1µM*,4.4,22.4,-1.5,u,2.0%
COc1ccc2nc(/N=C/c3c(C)[nH]n(-c4ccc(C)cc4C)c3=O)sc2c1,-7.9%,-87.6*,13.9,-70.3*,-15.7%,5.7%
COc1ccc(NC(=O)C(c2ccccc2)n2c(=O)c(-c3cc4ccccc4[nH]3)nc3ccccc32)cc1 (stereo not given),16.4µM*,17.7,-11.7,32.7,16.4µM*,x
CC(C(=O)NCc1ccco1)n1ccc2cc(S(=O)(=O)N3CCCC3)ccc21 (stereo not given),-8.3%,1.3,39.5,-3.0,-21.9%,7.1%
CN(C)CCN(C(=O)c1ccc(Br)s1)c1nc2cc3c(cc2s1)OCCO3,-16.7%,-3.0,8.5,3.5,7.1%,1.2%
Cc1ccc(C)c2c1cc(C)c1nnc(SCc3ccccn3)n12,11.4%,-2.3,0.0,3.7,1.8%,5.6%
COc1ccc2[nH]c(=O)c(CN(CCN(C)C)C(=O)NCc3ccccc3)cc2c1,-19.3%,3.0,21.9,1.9,-12.0%,2.1%
CC(=O)c1ccc(OCCCOc2cccc3cccnc23)cc1,u,2.2,-69.8*,-0.4,u,x
COc1cc(Cl)c(CN2CCCC(CO)(Cc3ccccc3F)C2)cc1OC (stereo not given),u,-13.0,u,3.8,-6.3%,-11.2%
C=CCn1c(SCc2nc3ccccc3c(=O)[nH]2)nc2scc(C3CC3)c2c1=O,16.4µM*,3.9,14.2,-7.6,14.6µM*,0.0%
O=C(O)c1cccc(NC(=O)c2cn(-c3ccccc3)nc2-c2ccc([N+](=O)[O-])cc2)c1,17.7%,-12.6,19.3,-16.0,-4.9%,-14.4%
Cc1nnc(N2CCC(C(=O)N3CCCCC3)CC2)c2nn(-c3ccc(Cl)cc3)c(C)c12,u,0.9,-28.3,1.2,20.6µM*,1.8%
Cc1ccc(NC(=O)NNC(=O)c2cc3ccccc3cc2O)cc1C,5.0%,4.2,8.7,-4.2,-3.9%,-3.1%
CCOc1ccc(S(=O)(=O)N2CCCCC2)cc1NC(=O)CN1C(=O)NC(CC)(c2ccccc2)C1=O (stereo not given),u,-2.1,-2.6,-8.4,u,2.4%
